# In PubChem BioAssay (NCATS):
# Records with an inconclusive call do not appear. Entries that show only a call come without a potency. A number with no mark means an inactive call. Calls of active or inactive are those of the source. Calls follow the shape of the dose curve; as a rule, active = well fitted inhibition curve with a large enough effect; inconclusive = small, poorly fitted or top-dose-only effect; inactive = flat fitted curve, though single readings scatter. Where a SMILES comes first, the peptide text is derived from it. [ ]: non-standard residue; d: D form. 2Abz = Nc1ccccc1C(=O)O
# Target: Calcium and integrin-binding protein 1 (Homo sapiens) (UniProt Q99828)
# Sequence (Q99828 whole entry, looked up): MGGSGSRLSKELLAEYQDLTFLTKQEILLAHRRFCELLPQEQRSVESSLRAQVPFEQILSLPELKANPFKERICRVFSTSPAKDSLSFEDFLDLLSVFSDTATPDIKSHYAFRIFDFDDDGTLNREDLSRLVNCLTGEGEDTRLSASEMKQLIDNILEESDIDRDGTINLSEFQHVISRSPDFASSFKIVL
# Assay: Primary qHTS for Identification of Calcium Integrin Binding Protein 1 (CIB1) Competitor (AID 1508620);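 also: GST tagged CIB1 binding a fluorescein labelled alphaIIb integrin peptide tracer; top concentration of the series differs between compounds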
# Settings: CIB1-GST / FITC-alphaIIb peptide fluorescence polarization; series mostly up to 57.7 µM
# Method in brief: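 CIB1-GST (1 uM final) and compound incubated 15 min at room temperature before adding FITC-alphaIIb peptide tracer (100 nM final). Competition for binding read by fluorescence polarization (ex 480, em 540) after another 15 min at room temperature.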
Compound,Potency,"activity change, negative = inhibition"
C=C1CC2C3(C)C(O)CC(=O)C(C)(C)C3C(OC(C)=O)C(OC(C)=O)C2(C)C2C(=O)OC(C)(C(=O)OC)C(=O)C12C (stereo not given),inactive,
CC1=C2C3OC(=O)C(C)C3(O)CCC2(C)CCC1=O (stereo not given),inactive,
COC1=CC(=O)O[C@@H](/C=C/c2ccccc2)[C@@H]1O,inactive,
CCC(C)/C=C(C)/C=C/C1=CC2=C(Cl)C(=O)C(C)(OC(C)=O)C(=O)C2=CN1CCCC(=O)O (stereo not given),inactive,
C[C@H]1C[C@H]2[C@@H]3CCC4=CC(=O)C=C[C@]4(C)[C@@]3(F)[C@@H](O)C[C@]2(C)[C@@]1(O)C(=O)COP(=O)(O)O,inactive,
C[C@H]1[C@H](C)CC[C@]2(C(=O)O[C@@H]3O[C@H](CO)[C@@H](O)[C@H](O)[C@H]3O)CC[C@]3(C(=O)O)C(=CCC4[C@@]5(C)CC[C@H](O[C@@H]6O[C@H](CO)[C@@H](O)[C@H](O)[C@H]6O)C(C)(C)C5CC[C@]43C)[C@H]12 (stereo not given in full),inactive,
O=C(/C=C/c1ccc(O)cc1)OCC1=CC2OC(=O)C3=CO[C@@H](O[C@@H]4O[C@H](CO)[C@@H](O)[C@H](O)[C@H]4O)[C@H]1[C@@H]32 (stereo not given in full),inactive,
O=C(OCC12OC1C=CC(OC(=O)c1ccccc1)C2O)c1ccccc1 (stereo not given),inactive,
COC(=O)C1C(CC(C)=O)C=CC(O)C12Oc1cc(C)cc(O)c1C2=O (stereo not given),inactive,
C/C=C/C=C/C=C/C(=O)O[C@@H]1C=C(CO)C(O)(C(=O)O)[C@@]2(C)CCCC(C)(C)[C@H]12 (stereo not given in full),inactive,
CC(C)c1nc(N(C)S(C)(=O)=O)nc(-c2ccc(F)cc2)c1/C=C/[C@@H](O)C[C@@H](O)CC(=O)O,inactive,
O=C(O)C[C@H]1CCC(=O)[C@@H]1C/C=C\CCOC1OC(CO)C(O)C(O)C1O (stereo not given in full),inactive,
C/C=C(\C)C(=O)O[C@@H]1CC2[C@@H](CC=C3C[C@@H](O[C@H]4C[C@H](OC)[C@H](O[C@H]5C[C@H](OC)[C@H](O[C@H]6C[C@H](OC)[C@H](O[C@H]7C[C@@H](OC)[C@H](O[C@@H]8O[C@H](CO)[C@@H](O)[C@H](O)[C@H]8O)[C@@H](C)O7)[C@@H](C)O6)[C@@H](C)O5)[C@@H](C)O4)CC[C@@]32C)[C@@]2(O)CC[C@H](C(C)=O)[C@@]12C (stereo not given in full),,0.036% [at 12.4 µM]
Cc1c(N2C(=O)c3ccc(C(=O)O)cc3C2=O)c(=O)n(-c2ccccc2)n1C,inactive,
CC(C)C1=CCC(C)(O)C(OC2OC(CO)C(O)C(O)C2O)C1 (stereo not given),inactive,
CC1=CC2(O)/C=C/C(C)(O)CC(O)/C=C/C(=O)OC23C(=O)NC(CC(C)C)C3C1C (stereo not given),inactive,
C[C@@H]1CC[C@]2(C(=O)O)CC[C@]3(C)C(=CCC4[C@]5(C)C(CC[C@]43C)C(C)(C)[C@@H](O)[C@H](O)[C@@H]5O)C2[C@]1(C)O (stereo not given in full),inactive,
CN[C@@H]1[C@@H](O)[C@@H](O[C@@H]2[C@@H](O)[C@H](O[C@H]3O[C@H](CN)[C@@H](O)[C@H](O)[C@H]3O)[C@@H](N)C[C@H]2NC(=O)[C@@H](O)CN)OC[C@]1(C)O,inactive,
COc1c(C)c(OCC=C(C)C)cc2c1C(=O)NC2=O,inactive,
COc1cc(CC(COC2OC(CO)C(O)C(O)C2O)c2cc(/C=C/CO)cc(OC)c2O)ccc1O (stereo not given),inactive,

Compound,Potency,"activity change, negative = inhibition"
C[C@@H]1O[C@@H](O[C@H]2[C@H](OC(=O)[C@]34CCC(C)(C)C[C@H]3C3=CCC5[C@@]6(C)C[C@H](O)[C@H](O[C@@H]7O[C@H](CO[C@@H]8OC[C@H](O)[C@H](O)[C@H]8O)[C@@H](O)[C@H](O)[C@H]7O)C(C)(C)C6CC[C@@]5(C)[C@]3(C)C[C@H]4O)OC[C@@H](O)[C@@H]2O)[C@H](O)[C@H](O[C@@H]2OC[C@](O)(CO)[C@H]2O)[C@H]1O[C@@H]1OC[C@H](O)[C@H](O[C@@H]2OC[C@@H](O)[C@H](O)[C@H]2O)[C@H]1O (stereo not given in full),,1.69% [at 12.4 µM]
CN1C(=O)c2ccccc2-n2c(nc3ccccc3c2=O)[C@@]12O[C@H]2c1ccccc1,inactive,
OC[C@H]1O[C@@H](n2cnc3c(NCc4ccc(O)cc4)ncnc32)[C@H](O)[C@@H]1O,inactive,
CCC(CCO[C@@H]1O[C@H](CO[C@H]2OC[C@](O)(CO)[C@H]2O)[C@@H](O)[C@H](O)[C@H]1O)C(C)(C)O (stereo not given in full),inactive,
CCC(C)C1NC(=O)C2CCCN2C(=O)C(C(C)C)NC(=O)c2ccccc2NC(=O)C(Cc2ccc(O)cc2)NC(=O)C(C)NC(=O)C(C(C)O)NC1=O (stereo not given) (cyclo([2Abz]VPITAY); configuration not given here),inactive,
CC(C)(O)C1CC=C(C(=O)OCC2OC(Oc3c(O)cc(C(=O)O)cc3O)C(O)C(O)C2O)CC1 (stereo not given),inactive,
C[C@@H]1O[C@@H](O[C@H]2[C@H](O[C@H]3CC[C@@]4(C)C(CC[C@]5(C)C4CC=C4C6CC(C)(C)CC[C@]6(C(=O)O[C@@H]6O[C@H](CO[C@@H]7O[C@H](CO)[C@@H](O[C@@H]8O[C@@H](C)[C@H](O)[C@@H](O)[C@H]8O)[C@H](O)[C@H]7O)[C@@H](O)[C@H](O)[C@H]6O)CC[C@]45C)[C@]3(C)CO)OC[C@H](O)[C@@H]2O)[C@H](O)[C@H](O)[C@H]1O (stereo not given in full),,2.74% [at 12.4 µM]
COc1cc([C@H]2OC[C@@H]3[C@@H](c4ccc(O[C@@H]5O[C@H](CO)[C@@H](O)[C@H](O)[C@H]5O)c(OC)c4)OC[C@]23O)ccc1O,inactive,
C[C@@H]1O[C@@H](O[C@@H]2[C@@H](O)[C@@H](O)[C@H](O[C@@H]3[C@@H](O)[C@@H](O[C@]4(CO)O[C@H](CO)[C@@H](O)[C@@H]4OC(=O)/C=C/c4ccc(O)cc4)O[C@H](CO)[C@H]3OC(=O)/C=C/c3ccc(O)cc3)O[C@H]2C)[C@H](O)[C@H](O)[C@H]1O,inactive,
C=C(C)[C@@H]1CC[C@](C)(O)[C@@H](OC(=O)c2ccccc2)C1,inactive,
CC(=O)O[C@H]1[C@H](Oc2ccccc2COC(=O)C2(O)C=CCCC2=O)O[C@H](CO)[C@@H](O)[C@@H]1O (stereo not given in full),inactive,
OC[C@H]1O[C@@H](OC(CCCCc2ccc(O)cc2)CCc2ccc(O)cc2)[C@H](O[C@@H]2OC[C@](O)(CO)[C@H]2O)[C@@H](O)[C@@H]1O (stereo not given in full),inactive,
C/C(=C\CCC(C)(O)c1ccc(C)cc1)C(=O)O (stereo not given),inactive,
CC1CCC2(NC1)OC1C(=O)C3C4CCC5CC(O[C@@H]6O[C@H](CO)[C@@H](O)[C@H](O)[C@H]6O[C@@H]6O[C@@H](C)[C@H](O)[C@@H](O)[C@H]6O)CCC5(C)C4CCC3(C)C1C2C (stereo not given in full),inactive,
CCC(C)(O)C(O)C(=O)OCc1ccc(O[C@@H]2O[C@H](CO)[C@@H](O)[C@H](O)[C@H]2O)cc1 (stereo not given in full),inactive,
CCC(C)/C=C(C)/C=C/C1=CC2=C(Cl)C(=O)C(C)(OC(C)=O)C(=O)C2=CN1C1CCCCN(C(CCC(N)=O)C(=O)O)C1=O (stereo not given),inactive,
COC(=O)[C@H](OC(C)=O)[C@H]1C(C)(C)C(=O)[C@H]2CC3=C4CC(=O)O[C@@H](c5ccoc5)[C@]4(C)CCC3[C@@]1(C)C2=O (stereo not given in full),inactive,
CC1CCC2C(C(=O)O)=CC3C(O)C(C)(C)CC123 (stereo not given),inactive,
COc1cc(-c2cccc(O)c2)cc2c1OCO2,inactive,
C/C=C/C1=CC2=CC(=O)C(C)(O)C(OC(=O)c3c(C)cc(O)cc3O)C2CO1 (stereo not given),inactive,
